Compounds without any hit were thinned out: in the full panel of roughly 83,000, 20% have a hit.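 How to read the values: 0–100, growth inhibition (40 = 60% inhibited); 0, no net growth; -100 to 0, cell death (-40 = 40% of starting cells died; -100 = all dead).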 Activity calls are given as the source filed them.

For the assay, the system named is T-47D breast. The assay can be described thus: NCI-60 one-dose screen, 48 h (100 = growth as untreated, 0 = no growth, -100 = all killed). Particulars: 10 µM unless noted. As for the experimental part:
Growth inhibition of the T-47D human tumor cell line is measured as a screen for anti-cancer activity. Cells are grown in 96 well plates and exposed to the test compound for 48 hours. Compounds are tested at a single concentration, which is 10^-5 M for most compounds. The reported endpoint is percent growth (GI% or GIPRCNT), where numbers from 0 - 100% represent growth inhibition, and numbers from -100% - 0 represent cell death. For example, a value of 40 represents 60% growth inhibition. A value of 0 means no net growth occurred over the course of the experiment. A value of -40 indicates 40% of cells at the beginning of the experiment died by the end of the experiment. A value of -100 means all cells are dead at the end of the experiment.
NCI-60 Human Tumor Cell Lines Screen was performed using the standard one-dose NCI protocol, which is described in more detail at https://dtp.cancer.gov/discovery_development/nci-60/default.htm.
Compounds with GIPRCNT values below 10 were considered active. Activity score was based on GIPRCNT using the following formula: […]
Score is 0 for GIPRCNT values of 100 or above, 50 for GIPRCNT values of 0, and 100 for GIPRCNT values of -100.
On to `CCOC(=O)c1[nH]cc2c1CCc1sc(Nc3ccccn3)nc1-2`, for which the growth was 55.4% (inactive).

`COc1ccc(N=C2NN=C(c3c[nH]c4ccccc34)CS2)cc1OC`: the growth is 57.5% (inactive).

Consider `CSc1nc(-c2ccco2)c(C#N)c(=O)n1C`, for which the growth was 107% (inactive).

Take `O=C1C(Cl)=C(Nc2ccccc2)C(=O)c2ccccc21`: the growth was -2.5% (active).

In the case of `COc1ccc(-c2cn(Cc3cc4ccccc4s3)nn2)cc1OCCN1CCCCC1`, the growth was 85.1% (inactive).

Turning to `COc1c2c(cc3c1C(=O)N[C@@H]1[C@@H](O)[C@@H](O)[C@H](O)C[C@@H]31)OCCO2`, the growth was 84.9% (inactive).

`O=C1c2cccnc2C(=O)c2c1c(C(=O)OCCc1ccccn1)c1ccccn21`: the growth was -6.8% (active).

As for `COc1ccccc1/C=C/C(=O)Nc1ccc(F)cc1`, the growth is 75.4% (inactive).

For `O=C1/C(=C/c2c[nH]c(=O)[nH]c2=O)SC(=S)N1Cc1ccccc1`, the growth was 108% (inactive).

On to `C=CN(C(=O)N1CCN(c2cc3c(cc2F)c(=O)c(C(=O)O)cn3C2CC2)CC1)c1nc(-c2ccc(Cl)cc2)cs1`, for which the growth is 76.2% (inactive).

As for `c1cc(OCCN2CCCCC2)ccc1CNc1ccc2nc(CCC3CCCCC3)[nH]c2c1`, the growth is -29.6% (active).

For the compound `C#CCOc1cccc(Nc2ncnc3c2ncn3C2CCN(C(=O)CCl)C2)c1` (stereo not given), the growth was -45.2% (active).

As for `Cc1cccc(N2C(=O)/C(=C/C(Cl)=C/c3ccc([N+](=O)[O-])cc3)SC2=S)c1C`, the growth was 5.42% (active).

Regarding `N[C@@H]1CCC[C@H]1NCCCCN1C(=O)c2cccc3cc([N+](=O)[O-])cc(c23)C1=O`, the growth is 38.1% (inactive).

On to `Nc1nc(N)c2c(n1)NC(c1cccc(Nc3ccnc4cc(C(F)(F)F)ccc34)c1)CC(c1ccc3c(c1)OCO3)=N2` (stereo not given), for which the growth was 90.6% (inactive).

Consider `COc1cc(/C=C/C(=O)c2cc(OC)c(OC)c(OC)c2)ccc1Oc1nc2c(c(=O)n(C)c(=O)n2C)n1C`, for which the growth is -16.1% (active).

For `COc1cc2ncnc(Nc3ccc(F)c(Cl)c3)c2cc1OCC(=O)N1CCOCC1`, the growth was 53.5% (inactive).

On to `CCCCCc1ccc(S(=O)(=O)Nc2ccc3nc(N)oc3c2)cc1`, for which the growth was 36.1% (inactive).

`C[C@H](c1nc2ccc(C#N)cc2[nH]1)[C@H]1CC[C@H]2[C@@H]3CCC4=CC(=O)CC[C@]4(C)[C@H]3CC[C@]12C`: the growth is 29.4% (inactive).

As for `C=CC(=O)Nc1cccc(Oc2nccc(Nc3nnc(-c4ccc(Br)cc4)s3)n2)c1`, the growth is 82.1% (inactive).

Turning to `Oc1ccc(-c2nc3ccc4[nH]ncc4c3c3c2CCCC3)c(F)c1`, the growth was 33% (inactive).

With `COc1ccc(-c2nc3c(c(-c4ccc(Cl)cc4)nn3-c3ccccc3)c(-c3ccccc3)c2C#N)cc1`, the growth is 94.3% (inactive).

For the compound `ClCCn1cnc2c(SCc3ccccc3)ncnc21`, the growth is 73.8% (inactive).

Regarding `Cc1ccc(S(=O)(=O)OCC#CCOS(=O)(=O)c2ccc(C)cc2)cc1`, the growth was -22.9% (active).

With `Clc1ccc(-c2cc(-c3ccccc3)nc(N3CCN(CCCNc4ccnc5cc(Cl)ccc45)CC3)n2)cc1`, the growth is -56.1% (active).

As to `O=[N+]([O-])c1ccccc1Nc1ccc2ccccc2c1`, the growth is 91.1% (inactive).

In the case of `c1cc(OCCN2CCCCCC2)ccc1CNc1ccc2nc(CCC3CCCCC3)[nH]c2c1`, the growth was 31.6% (inactive).

Turning to `COc1cc2c(cc1OCCCN1CCN(C(=S)SCCC(C#N)(c3ccccc3)c3ccccc3)CC1)N=C[C@@H]1CCCN1C2=O`, the growth is -50.5% (active).

With `CN(C)c1ccc([C@@H](C(=O)Nc2cccc([N+](=O)[O-])c2)N(C(=O)c2cc3ccccc3[nH]2)c2cccc([N+](=O)[O-])c2)cc1`, the growth is 84% (inactive).

As to `CCOc1ccc(/C=C/C(=O)c2cccc(OCCCOc3cccc(C(=O)/C=C/c4ccc(OCC)cc4)c3)c2)cc1`, the growth is 63.4% (inactive).

`Oc1c(CN2CCC(N3CCOCC3)CC2)cc(Cc2cc(CN3CCC(N4CCOCC4)CC3)c(O)c3ncccc23)c2cccnc12`: the growth was 21.5% (inactive).

Consider `COc1ccc(C2[C@@H](c3ccccc3)C(=O)N2c2cc(OC)c(OC)c(OC)c2)cc1F` (stereo not given in full), for which the growth is 61.7% (inactive).

Consider `CCN(CC)CCn1c2ccc(OC)cc2c2sc3cc(O)ccc3c(=O)c21`, for which the growth was 62.5% (inactive).

Consider `CCN1C2CCC1/C(=C\c1ccccc1)C(=O)/C2=C/c1ccccc1`, for which the growth was 56.9% (inactive).

On to `O=C(Nc1ncc(Cc2ccccc2)s1)c1sc2ccccc2c1Cl`, for which the growth was 19.3% (inactive).

For the compound `Cn1cc(-c2csc(-c3cn(CCCN4CCOCC4)c4ccc(F)cc34)n2)c2cccnc21`, the growth is 41.1% (inactive).

For `Cn1cc(-c2nonc2-c2c[nH]c3ccccc23)c2cc(Br)ccc21`, the growth was 14.5% (inactive).

Regarding `COc1ccc(/C=N/NC(=O)Cn2c(-c3ccc(S(C)(=O)=O)cc3)nc3ccccc32)cc1`, the growth was 102% (inactive).

For the compound `c1ccc2cc(Cn3cc(CSc4nc5ccccc5s4)nn3)ccc2c1`, the growth is 80.8% (inactive).

On to `C/C=C1/CN(CCCCC)CC[C@H]1C(=O)c1cc2ccccc2[nH]1`, for which the growth is 82.6% (inactive).
